Tests used:
[1] = test system: Proto-oncogene tyrosine-protein kinase receptor Ret (Homo sapiens), P07949 [Y791F]; settings: at 1 µM
[2] = molecular target: Macrophage-stimulating protein receptor (Homo sapiens) (UniProt Q04912); settings: at 0.1 µM
[3] = molecular target: Macrophage-stimulating protein receptor (Homo sapiens) (UniProt Q04912); settings: at 1 µM
[4] = molecular target: Proto-oncogene tyrosine-protein kinase ROS (Homo sapiens) (UniProt P08922); settings: at 0.1 µM
[5] = molecular target: Proto-oncogene tyrosine-protein kinase ROS (Homo sapiens) (UniProt P08922); settings: at 1 µM
[6] = molecular target: Proto-oncogene tyrosine-protein kinase Src (Homo sapiens) (UniProt P12931); settings: at 0.1 µM
[7] = molecular target: Proto-oncogene tyrosine-protein kinase Src (Homo sapiens) (UniProt P12931); settings: at 1 µM
[8] = molecular target: Tyrosine-protein kinase Srms (Homo sapiens) (UniProt Q9H3Y6); settings: at 0.1 µM
Chain of Tyrosine-protein kinase Srms (Homo sapiens) (Q9H3Y6 whole entry): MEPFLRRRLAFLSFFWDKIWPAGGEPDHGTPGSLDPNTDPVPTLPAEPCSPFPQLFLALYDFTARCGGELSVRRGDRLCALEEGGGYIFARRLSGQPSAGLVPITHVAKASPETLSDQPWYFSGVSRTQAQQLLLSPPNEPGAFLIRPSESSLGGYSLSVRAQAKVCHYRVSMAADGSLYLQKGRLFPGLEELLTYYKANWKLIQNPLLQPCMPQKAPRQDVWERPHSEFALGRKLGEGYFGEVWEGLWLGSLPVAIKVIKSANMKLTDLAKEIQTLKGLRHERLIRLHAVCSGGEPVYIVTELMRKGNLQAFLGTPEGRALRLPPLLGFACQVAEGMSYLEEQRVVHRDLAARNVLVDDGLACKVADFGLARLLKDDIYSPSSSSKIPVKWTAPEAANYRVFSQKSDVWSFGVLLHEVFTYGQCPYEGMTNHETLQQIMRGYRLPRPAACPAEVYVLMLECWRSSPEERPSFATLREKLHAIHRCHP

[9] = molecular target: Tyrosine-protein kinase Srms (Homo sapiens) (UniProt Q9H3Y6); settings: at 1 µM
[10] = molecular target: Tyrosine-protein kinase SYK (Homo sapiens) (UniProt P43405); settings: at 0.1 µM
[11] = molecular target: Tyrosine-protein kinase SYK (Homo sapiens) (UniProt P43405); settings: at 1 µM
[12] = molecular target: T1, Tyrosine-protein kinase Tec (Homo sapiens) (UniProt P42680); settings: at 0.1 µM
T1 sequence (whole entry): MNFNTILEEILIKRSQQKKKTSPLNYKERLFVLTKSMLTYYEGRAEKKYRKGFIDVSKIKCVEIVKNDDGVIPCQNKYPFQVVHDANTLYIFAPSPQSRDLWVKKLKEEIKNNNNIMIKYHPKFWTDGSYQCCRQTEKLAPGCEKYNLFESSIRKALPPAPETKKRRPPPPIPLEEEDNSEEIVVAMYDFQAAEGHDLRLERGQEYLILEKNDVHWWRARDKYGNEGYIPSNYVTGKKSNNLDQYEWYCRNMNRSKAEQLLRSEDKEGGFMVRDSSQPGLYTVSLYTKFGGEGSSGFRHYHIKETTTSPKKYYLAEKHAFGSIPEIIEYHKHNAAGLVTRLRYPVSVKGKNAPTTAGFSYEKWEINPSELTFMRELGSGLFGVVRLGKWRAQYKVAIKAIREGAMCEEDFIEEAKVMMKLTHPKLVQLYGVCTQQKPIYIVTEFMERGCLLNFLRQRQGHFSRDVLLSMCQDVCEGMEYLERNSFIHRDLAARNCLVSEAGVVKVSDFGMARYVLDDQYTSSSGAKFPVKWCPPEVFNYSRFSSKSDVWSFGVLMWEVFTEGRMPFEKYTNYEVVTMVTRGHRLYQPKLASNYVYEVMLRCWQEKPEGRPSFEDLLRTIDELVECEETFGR

[13] = molecular target: T1, Tyrosine-protein kinase Tec (Homo sapiens); settings: at 1 µM
[14] = molecular target: Angiopoietin-1 receptor (Homo sapiens) (UniProt Q02763); settings: at 0.1 µM
[15] = molecular target: Angiopoietin-1 receptor (Homo sapiens) (UniProt Q02763); settings: at 1 µM
[16] = molecular target: T2, Non-receptor tyrosine-protein kinase TNK1 (Homo sapiens) (UniProt Q13470); settings: at 0.1 µM
T2 sequence (whole entry): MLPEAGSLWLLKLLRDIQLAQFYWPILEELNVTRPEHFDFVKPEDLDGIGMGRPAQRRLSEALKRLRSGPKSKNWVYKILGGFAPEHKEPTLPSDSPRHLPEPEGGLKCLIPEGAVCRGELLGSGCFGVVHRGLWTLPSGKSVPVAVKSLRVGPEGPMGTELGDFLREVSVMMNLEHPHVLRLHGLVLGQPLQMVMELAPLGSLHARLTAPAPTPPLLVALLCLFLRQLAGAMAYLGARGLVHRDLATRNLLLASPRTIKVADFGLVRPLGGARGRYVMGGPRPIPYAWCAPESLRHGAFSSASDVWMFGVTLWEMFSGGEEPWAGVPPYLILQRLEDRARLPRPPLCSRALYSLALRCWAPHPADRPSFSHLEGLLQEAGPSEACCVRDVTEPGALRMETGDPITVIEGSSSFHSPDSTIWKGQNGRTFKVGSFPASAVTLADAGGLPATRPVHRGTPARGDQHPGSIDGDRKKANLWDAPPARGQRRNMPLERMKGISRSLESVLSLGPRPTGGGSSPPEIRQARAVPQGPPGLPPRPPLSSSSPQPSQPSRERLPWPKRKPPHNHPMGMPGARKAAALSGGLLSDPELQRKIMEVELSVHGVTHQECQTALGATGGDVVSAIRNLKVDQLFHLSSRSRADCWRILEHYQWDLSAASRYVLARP

[17] = molecular target: T2, Non-receptor tyrosine-protein kinase TNK1 (Homo sapiens); settings: at 1 µM
[18] = molecular target: Activated CDC42 kinase 1 (Homo sapiens) (UniProt Q07912); settings: at 0.1 µM
[19] = molecular target: Activated CDC42 kinase 1 (Homo sapiens) (UniProt Q07912); settings: at 1 µM
[20] = molecular target: High affinity nerve growth factor receptor (Homo sapiens) (UniProt P04629); settings: at 0.1 µM;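 further: each value is a mean of replicate percent inhibition readings against TRKA kinase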
Chain of High affinity nerve growth factor receptor (Homo sapiens) (P04629 33-796 limits assumed): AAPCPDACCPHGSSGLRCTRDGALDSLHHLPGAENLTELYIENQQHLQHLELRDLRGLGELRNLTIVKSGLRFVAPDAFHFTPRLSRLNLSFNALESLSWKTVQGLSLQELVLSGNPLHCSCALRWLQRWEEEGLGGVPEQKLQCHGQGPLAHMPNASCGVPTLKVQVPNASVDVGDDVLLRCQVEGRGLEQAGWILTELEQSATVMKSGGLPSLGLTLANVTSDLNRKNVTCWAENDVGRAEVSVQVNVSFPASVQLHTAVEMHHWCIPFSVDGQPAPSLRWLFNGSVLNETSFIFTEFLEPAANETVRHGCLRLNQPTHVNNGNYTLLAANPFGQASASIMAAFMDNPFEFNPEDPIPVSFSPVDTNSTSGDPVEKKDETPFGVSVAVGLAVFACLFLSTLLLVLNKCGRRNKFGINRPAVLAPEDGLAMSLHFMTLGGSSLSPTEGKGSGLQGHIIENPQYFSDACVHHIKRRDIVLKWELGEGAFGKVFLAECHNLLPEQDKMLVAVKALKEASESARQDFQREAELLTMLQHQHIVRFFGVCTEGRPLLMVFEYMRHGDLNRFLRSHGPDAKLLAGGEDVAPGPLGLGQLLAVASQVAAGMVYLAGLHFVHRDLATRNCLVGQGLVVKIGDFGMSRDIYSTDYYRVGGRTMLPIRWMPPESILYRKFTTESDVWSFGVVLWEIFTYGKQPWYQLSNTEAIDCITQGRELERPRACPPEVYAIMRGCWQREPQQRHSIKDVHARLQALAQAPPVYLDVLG

Chain of Proto-oncogene tyrosine-protein kinase ROS (Homo sapiens) (P08922 whole entry): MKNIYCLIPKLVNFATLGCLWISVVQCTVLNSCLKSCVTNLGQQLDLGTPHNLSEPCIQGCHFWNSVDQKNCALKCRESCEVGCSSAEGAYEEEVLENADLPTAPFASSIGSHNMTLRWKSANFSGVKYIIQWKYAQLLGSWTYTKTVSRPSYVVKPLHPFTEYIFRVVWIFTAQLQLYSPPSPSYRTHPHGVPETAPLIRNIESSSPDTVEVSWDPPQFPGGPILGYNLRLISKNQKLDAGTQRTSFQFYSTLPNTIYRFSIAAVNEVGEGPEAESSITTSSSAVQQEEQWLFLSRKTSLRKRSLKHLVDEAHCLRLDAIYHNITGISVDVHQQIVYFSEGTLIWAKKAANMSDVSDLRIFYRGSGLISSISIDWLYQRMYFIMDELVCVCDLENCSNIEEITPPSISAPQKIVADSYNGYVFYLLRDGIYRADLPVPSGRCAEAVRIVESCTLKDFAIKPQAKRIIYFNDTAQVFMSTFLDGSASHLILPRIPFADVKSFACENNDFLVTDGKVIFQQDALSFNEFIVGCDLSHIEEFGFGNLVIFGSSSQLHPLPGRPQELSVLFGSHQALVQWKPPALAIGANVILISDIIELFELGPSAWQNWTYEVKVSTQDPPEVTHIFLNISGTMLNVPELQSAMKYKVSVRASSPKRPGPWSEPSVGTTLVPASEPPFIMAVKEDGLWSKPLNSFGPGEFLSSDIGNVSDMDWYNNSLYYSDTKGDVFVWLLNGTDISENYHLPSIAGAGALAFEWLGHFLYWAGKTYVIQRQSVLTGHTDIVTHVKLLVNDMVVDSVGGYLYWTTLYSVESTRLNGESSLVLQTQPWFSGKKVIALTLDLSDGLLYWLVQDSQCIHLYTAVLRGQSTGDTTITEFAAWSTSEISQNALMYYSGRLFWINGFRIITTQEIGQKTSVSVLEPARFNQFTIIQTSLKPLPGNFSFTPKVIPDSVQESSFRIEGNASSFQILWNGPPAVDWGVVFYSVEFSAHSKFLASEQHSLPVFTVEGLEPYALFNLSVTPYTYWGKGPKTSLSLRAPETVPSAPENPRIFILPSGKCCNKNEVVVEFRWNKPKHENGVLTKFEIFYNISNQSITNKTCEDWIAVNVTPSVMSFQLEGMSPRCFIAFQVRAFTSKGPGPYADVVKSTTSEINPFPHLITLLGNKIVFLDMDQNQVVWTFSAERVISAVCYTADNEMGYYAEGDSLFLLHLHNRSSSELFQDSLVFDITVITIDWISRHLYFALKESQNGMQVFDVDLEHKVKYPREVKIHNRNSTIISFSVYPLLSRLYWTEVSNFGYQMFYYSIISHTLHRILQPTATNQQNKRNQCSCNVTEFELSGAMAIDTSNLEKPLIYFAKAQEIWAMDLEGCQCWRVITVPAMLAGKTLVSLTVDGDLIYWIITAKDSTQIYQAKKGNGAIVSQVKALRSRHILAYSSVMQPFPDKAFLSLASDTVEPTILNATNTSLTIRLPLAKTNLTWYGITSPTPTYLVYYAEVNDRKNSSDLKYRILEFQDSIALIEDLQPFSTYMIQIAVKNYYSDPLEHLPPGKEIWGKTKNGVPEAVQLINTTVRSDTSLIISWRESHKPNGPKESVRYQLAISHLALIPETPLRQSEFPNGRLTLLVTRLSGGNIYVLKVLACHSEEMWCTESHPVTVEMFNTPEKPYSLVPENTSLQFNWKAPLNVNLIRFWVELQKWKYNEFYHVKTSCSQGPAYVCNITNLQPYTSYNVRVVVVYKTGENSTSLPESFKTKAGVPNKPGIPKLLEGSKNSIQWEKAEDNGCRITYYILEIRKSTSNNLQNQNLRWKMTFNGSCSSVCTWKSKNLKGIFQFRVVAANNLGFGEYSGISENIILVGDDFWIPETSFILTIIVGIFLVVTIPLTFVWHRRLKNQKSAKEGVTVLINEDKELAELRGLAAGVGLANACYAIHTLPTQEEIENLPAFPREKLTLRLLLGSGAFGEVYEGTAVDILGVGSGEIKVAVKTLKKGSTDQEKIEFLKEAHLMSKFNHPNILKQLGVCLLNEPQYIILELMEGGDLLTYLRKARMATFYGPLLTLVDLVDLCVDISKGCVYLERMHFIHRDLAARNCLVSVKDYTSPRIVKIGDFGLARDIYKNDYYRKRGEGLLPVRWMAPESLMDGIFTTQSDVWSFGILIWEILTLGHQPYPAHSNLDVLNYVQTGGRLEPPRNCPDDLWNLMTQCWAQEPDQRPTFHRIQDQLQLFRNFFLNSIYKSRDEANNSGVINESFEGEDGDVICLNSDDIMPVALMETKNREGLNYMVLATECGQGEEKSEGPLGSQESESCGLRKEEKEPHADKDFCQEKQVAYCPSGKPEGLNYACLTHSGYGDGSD
Chain of Macrophage-stimulating protein receptor (Homo sapiens) (Q04912 25-304 limits assumed): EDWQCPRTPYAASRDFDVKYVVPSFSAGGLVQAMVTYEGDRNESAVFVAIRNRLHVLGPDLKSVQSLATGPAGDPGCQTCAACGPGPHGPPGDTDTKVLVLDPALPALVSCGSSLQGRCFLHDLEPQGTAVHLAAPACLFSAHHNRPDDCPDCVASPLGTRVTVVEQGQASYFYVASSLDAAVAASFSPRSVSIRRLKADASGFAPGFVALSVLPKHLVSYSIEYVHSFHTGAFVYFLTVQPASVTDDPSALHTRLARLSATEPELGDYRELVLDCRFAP
Chain of Macrophage-stimulating protein receptor (Homo sapiens) (Q04912 310-1400 limits assumed): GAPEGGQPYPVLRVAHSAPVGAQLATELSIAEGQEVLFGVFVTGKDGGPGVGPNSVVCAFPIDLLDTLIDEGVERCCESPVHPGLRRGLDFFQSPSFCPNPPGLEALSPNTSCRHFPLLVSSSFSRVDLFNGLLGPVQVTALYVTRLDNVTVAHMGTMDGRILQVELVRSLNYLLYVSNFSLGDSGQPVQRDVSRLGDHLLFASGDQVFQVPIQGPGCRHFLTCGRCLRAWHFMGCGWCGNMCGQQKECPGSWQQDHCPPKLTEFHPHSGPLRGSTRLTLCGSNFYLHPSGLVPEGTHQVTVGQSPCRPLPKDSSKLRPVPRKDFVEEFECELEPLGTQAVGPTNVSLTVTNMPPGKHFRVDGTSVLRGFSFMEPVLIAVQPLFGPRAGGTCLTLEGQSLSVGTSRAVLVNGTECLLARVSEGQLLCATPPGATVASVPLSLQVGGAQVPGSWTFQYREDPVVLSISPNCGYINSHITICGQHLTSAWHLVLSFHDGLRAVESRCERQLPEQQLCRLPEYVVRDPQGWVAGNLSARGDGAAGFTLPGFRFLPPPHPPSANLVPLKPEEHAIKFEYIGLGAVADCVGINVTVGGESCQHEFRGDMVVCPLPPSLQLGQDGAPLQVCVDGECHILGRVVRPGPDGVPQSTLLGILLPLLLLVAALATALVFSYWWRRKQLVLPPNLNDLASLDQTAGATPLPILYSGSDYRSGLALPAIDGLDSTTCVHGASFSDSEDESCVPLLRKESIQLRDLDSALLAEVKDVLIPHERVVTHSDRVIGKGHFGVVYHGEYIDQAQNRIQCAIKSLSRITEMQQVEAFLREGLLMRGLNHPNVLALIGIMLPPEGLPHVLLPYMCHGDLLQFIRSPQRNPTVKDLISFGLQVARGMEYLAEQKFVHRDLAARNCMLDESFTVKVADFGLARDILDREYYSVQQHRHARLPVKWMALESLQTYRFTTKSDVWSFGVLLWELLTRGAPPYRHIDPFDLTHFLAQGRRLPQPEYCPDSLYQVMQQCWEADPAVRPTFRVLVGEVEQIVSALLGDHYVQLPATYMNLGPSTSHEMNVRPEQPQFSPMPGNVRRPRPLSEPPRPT

Row | Structure (SMILES) | inhibition [1] [%] | inhibition [2] [%] | inhibition [3] [%] | inhibition [4] [%] | inhibition [5] [%] | inhibition [6] [%] | inhibition [7] [%] | inhibition [8] [%] | inhibition [9] [%] | inhibition [10] [%] | inhibition [11] [%] | inhibition [12] [%] | inhibition [13] [%] | inhibition [14] [%] | inhibition [15] [%] | inhibition [16] [%] | inhibition [17] [%] | inhibition [18] [%] | inhibition [19] [%] | inhibition [20] [%]
1 | COc1cc2c(cc1Nc1nc(Nc3ccsc3C(N)=O)c3cc[nH]c3n1)N(C(=O)CN(C)C)CCC2 | 7.35 | 2.97 | 11.5 | 82.1 | 82.1 | 8.11 | 6.64 | 5.79 | 3.93 | 10.9 | 11.2 | -0.19 | 4.36 | 6.04 | 10.5 | 32.3 | 80.2 | 0.24 | 13.2 | –
2 | CCn1c(-c2nonc2N)nc2c(C#CC(C)(C)O)nc(O[C@@H](CN)c3ccccc3)cc21 | 80.3 | 1.9 | 3.42 | 2.61 | 11.1 | 2.84 | 20.9 | 4.6 | 0.15 | 1.9 | 0.56 | 0.79 | 5.82 | 2.63 | 11.4 | -3.17 | -3.26 | -0.88 | -1.74 | -3.19
3 | Cc1cc(-c2ccco2)cc(C)c1/C=C/c1cncc(-c2nn[nH]n2)c1 | 2.75 | 1.68 | -0.11 | 2.71 | 3.62 | 2.38 | 2.91 | 0.76 | 3.61 | 0.05 | -0.41 | -0.18 | 4.27 | 2.4 | 5.27 | 14.2 | 75.2 | 0.58 | 3.5 | -2.1
4 | CCn1c(-c2nonc2N)nc2c(C#CC(C)(C)O)ncc(OCC3CCNCC3)c21 | 33.5 | 0.01 | 7.68 | 3.89 | 5.45 | -0.03 | 8.65 | 0.75 | 1.57 | 0.62 | -0.6 | -0.71 | 0.43 | 0.65 | 3.85 | 1.75 | 10.6 | 0.81 | 1.2 | 3.1
5 | CCn1c(-c2nonc2N)nc2c(C#CC(C)(C)O)ncc(OC[C@@H]3CCCN3)c21 | 28.5 | 1.97 | -2.78 | -0.22 | 0.45 | -0.2 | -2.58 | 1.63 | 0.87 | -0.6 | -4.11 | 0.03 | 1.67 | -0.35 | 4.39 | 2.04 | 1.67 | -0.73 | -0.46 | -2.99
6 | COc1cccc(-n2ncc3c(N/N=C/c4ccncc4)ncnc32)c1 | 65.9 | 12.4 | 60.9 | 10.2 | 76 | 49.1 | 87.3 | 1.22 | 14.3 | -2.07 | 9.95 | 6.13 | 17.2 | 6.02 | 37.5 | 10.1 | 52.3 | 2.06 | 9.3 | 3.46
7 | NS(=O)(=O)c1ccc(-c2ccc3c(NC(=O)C4CC4)n[nH]c3c2)cc1 | 5.85 | 5.07 | 8.99 | 1.18 | 2.15 | 1.32 | 4.59 | -2.44 | -0.4 | -0.58 | -2.49 | 4.93 | 10.3 | 1.08 | 6.97 | 2.11 | 4.7 | 1.28 | 1.95 | 3.82

Source: ChEMBL document CHEMBL1961873, “Compounds: GSK PKIS; Assays: Nanosyn kinase panel” (2012)
